# An excerpt weighted towards active compounds, which were near 5.4% of everything screened.
# PHOSPHO1 inh = PubChem AID 1565 | Phosphoethanolamine/phosphocholine phosphatase (Homo sapiens), Q8TCT1 | recombinant PHOSPHO1, absorbance phosphatase assay | inhibition, % at 13.3 µM | 1.1% of 290,000 active; in the data active = inhibition above about 60%
# aDG glyco act = activators of alpha-DG glycosylation, primary screen, uHTS, Pro5-aDG cells, AlphaScreen. alpha-DG glycosylation AlphaScreen (IIH6); 0% Pro5, 100% B10-LARGE cell signal. activation, % at 10 µM. 0.22% of 360,000 active. AID 624168, 2012;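 active = activation of at least 8% versus controls, or a plate z-score of at least 8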;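 also: Pro5 are CHO cells carrying HIG-tagged alpha-DG that lacks glycosylation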
# rCAG binder = binders of r(CAG) RNA repeats, primary screen, biochemical, fluorescence | r(CAG) RNA repeat, TO-PRO-1 dye displacement fluorescence | 1.3% of 370,000 active | AID 651821, 2012 | inhibition, % at 3 µM;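 active = inhibition above the plate cutoff, the mean of all test compounds on that plate plus 3 SD, cut at about 35% in these data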;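 also: 0% = DMSO alone and 100% = 100 µM mitoxantrone as full dye displacement; higher means more dye released from RNA so lower well fluorescence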
# A3G deaminase = APOBEC3G DNA deaminase inhibitors, primary screen, biochemical, fluorescence, single-stranded DNA substrate, uHTS. DNA dC->dU-editing enzyme APOBEC-3G (Homo sapiens), Q9HC16. recombinant A3G, ssDNA deamination FAM/TAMRA fluorescence. inhibition, % at 20 µM. 0.28% of 330,000 active;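 active = inhibition of at least 40% at 20 µM, with no more than 30% in the related APOBEC3A deaminase screen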;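 also: plate controls were DMSO wells with A3G for no effect and wells lacking A3G enzyme for full effect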
# APOBEC3A inh = APOBEC3A ssDNA deaminase inhibitors, primary screen, selectivity assay for APOBEC3G inhibitor project, biochemical, FAM/TAMRA oligo cleavage fluorescence; DNA dC->dU-editing enzyme APOBEC-3A (Homo sapiens), P31941; recombinant A3A, FAM/TAMRA ssDNA deamination fluorescence; AID 493011, 2011; inhibition, % at 20 µM; 0.41% of 330,000 active;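 active = at least 40% inhibition at 20 µM here, with at most 30% in a related deaminase screen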;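 also: plate controls were A3A with DMSO for no effect and wells lacking A3A enzyme for full effect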
# Target sequence (P31941 whole entry, looked up): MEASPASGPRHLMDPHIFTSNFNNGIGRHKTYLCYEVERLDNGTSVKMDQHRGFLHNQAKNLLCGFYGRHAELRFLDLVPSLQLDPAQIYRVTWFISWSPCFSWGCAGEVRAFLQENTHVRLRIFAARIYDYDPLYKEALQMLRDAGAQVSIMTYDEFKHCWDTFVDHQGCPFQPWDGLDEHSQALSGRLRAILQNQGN
# ALR inh = inhibitors of human ALR sulfhydryl oxidase, primary screen, biochemical, H2O2 detection, HRP-luminol luminescence, single point. 3.8% of 290,000 active. AID 485317, 2010. inhibition, % (test concentration not listed). purified ALR, DTT oxidation. FAD-linked sulfhydryl oxidase ALR (Homo sapiens), P55789;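 active = mean replicate inhibition above about 79%, with every replicate also reaching it, limit read from the data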
# Target sequence (P55789 whole entry, looked up): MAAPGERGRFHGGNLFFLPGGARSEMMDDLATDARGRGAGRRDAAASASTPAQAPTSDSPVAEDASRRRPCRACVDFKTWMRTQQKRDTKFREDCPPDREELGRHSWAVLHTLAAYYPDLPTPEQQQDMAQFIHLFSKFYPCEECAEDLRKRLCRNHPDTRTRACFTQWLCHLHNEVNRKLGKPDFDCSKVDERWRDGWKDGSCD
# * hit, by the source's call; . = not tested or not shown.
SMILES,PHOSPHO1 inh,aDG glyco act,rCAG binder,A3G deaminase,APOBEC3A inh,ALR inh
Cc1cc(C)c2c(=O)n(-c3ccccc3)[nH]c2n1,-5,0,7,-3,-3,99*
O=[N+]([O-])c1cccc(COc2ccc(CO)cc2)c1,.,.,0,.,.,.
COc1cc(/C=N/N=C2/C(=O)Nc3ccccc32)cc(OC)c1O,-1,0,8,1,3,95*
COc1ccc(-c2[nH]ncc2CN(C)CCc2c(C)n[nH]c2C)c(F)c1,67*,0,-1,1,0,0
O=C(Nc1nc2ncccn2c1-c1ccc(C(F)(F)F)cc1)c1ccccc1,.,.,7,.,.,.
CCN(CC)CCn1c2c(c(SCC(=O)Nc3ccc(C)c(F)c3)nc1=O)CCC2,.,0,-5,0,2,-404
O=C(Nc1ccc(F)cc1)C(c1ccccc1)N1CCN(CC(=O)N2CCCC2)CC1 (configuration not stated),.,0,2,-3,17,.
CC(=O)NC(=S)NNC(=O)COc1ccc(Br)cc1,61*,0,-1,.,.,.
O=C(CSc1nnc(-c2cccnc2)n1-c1ccccc1)Nc1cccc2ccccc12,.,.,3,.,.,.
COc1ccc(/C=N/NC(=O)CCc2n[nH]c(=O)[nH]c2=O)cc1O,-5,0,-1,-5,-4,99*
COc1cccc(NC(=O)Nc2c(-c3ccc(C)cc3)nc3ncccn23)c1,.,.,6,.,.,.
Cc1ccc(NC2=C(NCCO)C(=O)c3ccccc3C2=O)cc1,7,0,2,-10,-6,100*
CN(C)C=NC1=NN(c2cccc(C(F)(F)F)c2)CC1,97*,0,2,-8,-2,95*
COC(=O)c1ccccc1NC(=O)Oc1ccc(C(C)C)cc1,36,0,.,1,6,92*
Cc1cc(C(=O)NNC(=S)NCc2ccco2)n(C)n1,-15,0,-1,-4,-5,9
O=c1oc2cc(Br)ccc2n1CSC1=NCCS1,-4,0,-2,-10,-4,99*
Cn1cc(C(=O)N2CCCC(Nc3ccc(F)cc3)C2)c2ccccc21 (configuration not stated),22,0,-7,-8,-7,88*
Cn1ncc(Cl)c1C(=O)N1CCN(c2ccc(F)cc2)CC1,.,0,-6,-2,-3,26
CC(C)Sc1nc2ccccc2n2cnnc12,32,0,-3,-7,-3,99*
Oc1ccc(N2CCN(C(c3ccncc3)c3nnnn3C3CCCC3)CC2)cc1 (configuration not stated),14,0,-3,-3,-7,100*
CC(=O)Nc1ccc(Sc2ncccc2C(=O)Nc2ccc(F)cc2)cn1,62*,0,0,-6,-10,-3
O=C1NC(=O)C(c2ccccc2[N+](=O)[O-])=C1Nc1ccc(O)c(Cl)c1,15,0,9,5,5,99*
CC(=O)NC(Cc1ccc2c(c1)OCO2)C(=O)N1CCCN(C(C)=O)CC1 (configuration not stated),.,.,1,.,.,.
CCN(C(C)=O)c1nnc(CSc2nc3ccccc3s2)s1,-6,0,0,.,.,.
N#CC1=C(N)n2c(s/c(=C\c3cccs3)c2=O)=C(C#N)C1c1cccs1 (configuration not stated),-6,1,51*,-7,0,99*
COc1cc(/C=N/NC(=O)CCn2nc(C)cc2C)ccc1O,36,0,-8,-5,3,.
O=C(CSc1nnnn1C1CC1)N1CCN(c2ccc(O)cc2)CC1,.,0,5,8,8,99*
N#C/C(=C\c1ccccc1OCC(=O)O)c1nc2ccccc2[nH]1,23,0,5,-3,3,98*

# Screening results (PubChem BioAssay)
